For 43 sequences, binding signal results are on record in publication PMC7819943, “Rice protein-binding microarrays: a tool to detect cis-acting elements near promoter regions in rice”.

In all, about 39,000 sequences were measured (“fluorescence intensity (a.u.)”: median about 4,300, highest 2% from about 39,000 on). Shown is part of a subset that was picked to be rich in the highest values.

The target in the assay is T1, OsSMF1 (Oryza sativa, UniProt Q6ZLB0 1-436).
T1 sequence: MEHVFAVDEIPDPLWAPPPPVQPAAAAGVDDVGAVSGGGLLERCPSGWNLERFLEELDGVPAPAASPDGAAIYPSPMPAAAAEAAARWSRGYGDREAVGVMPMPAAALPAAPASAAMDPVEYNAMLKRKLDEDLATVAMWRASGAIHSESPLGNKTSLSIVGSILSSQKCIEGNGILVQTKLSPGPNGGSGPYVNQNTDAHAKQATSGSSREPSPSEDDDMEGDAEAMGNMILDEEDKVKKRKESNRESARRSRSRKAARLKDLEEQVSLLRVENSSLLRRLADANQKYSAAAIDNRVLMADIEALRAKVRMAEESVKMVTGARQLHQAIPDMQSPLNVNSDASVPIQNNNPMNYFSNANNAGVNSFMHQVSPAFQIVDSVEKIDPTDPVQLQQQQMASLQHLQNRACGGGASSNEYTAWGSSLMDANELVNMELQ
The assay can be described thus: protein-binding microarray (RPBM); PBS, 2% BSA, 51.3 ng/ul salmon testes DNA, 50 uM zinc acetate, 200 nM TF, 25 C, 1 h; high values mean tight binding. The note with it: protein: recombinant; tags: N-terminal polyhistidine and DsRed monomer fusion (pET32a); chain copies: 2; label: CyDye5-dUTP incorporated in the synthesized complementary strand; 3' TTTTT single-stranded linker to array surface; dsDNA, one strand shown. The essentials: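 An Axon 4000B scanner gave the binding signal as per-feature fluorescence intensity in arbitrary units. This followed washing of a custom Agilent array that had been incubated for 1 h at 25 °C with 200 nM protein in PBS, 2% BSA, salmon testes DNA and 50 µM zinc acetate. The proteins were transcription factors fused at the N-terminus to polyhistidine and DsRed, expressed in E. coli BL21-CodonPlus and purified on Ni–NTA.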
As for “GCAGTTTGTCTCATGTGCTGCTGACTAGATATTGATCATACGGAGTCACCTAGTGCAG”, the binding signal was 11400 fluorescence intensity (a.u.). As to “AAAGGACGGACAGTTTCCTGCGCAAATTCCACGTTCCACCCGGAGTCACCTAGTGCAG”, the binding signal was 3460 fluorescence intensity (a.u.). To “CACACAGCCGCCCTTGCCGACCGCCACCGCCGCAACCGCACGGAGTCACCTAGTGCAG” belongs 3300 fluorescence intensity (a.u.). In the case of “TAGGATTCAGCTCCTTCCTATTAGGGGTTCACCCGCGAGTCGGAGTCACCTAGTGCAG”, the binding signal is 13800 fluorescence intensity (a.u.). As to “AATTTAACTCTTTCCCGCGTGGATGGCCGCATATATATGCCGGAGTCACCTAGTGCAG”, the binding signal was 3460 fluorescence intensity (a.u.). As for “TCGCACCAAGAATTGTTCACCTACCTTCAAAGTTCCAACACGGAGTCACCTAGTGCAG”, the binding signal was 63300 fluorescence intensity (a.u.). “GCGCCGTCGTCGTCGCTGCCGTGGCGCCGCCGCGGCCACCCGGAGTCACCTAGTGCAG”: the binding signal is 6800 fluorescence intensity (a.u.). For the sequence “GAACGACCCGAACTTATGACTCATTTATGGTTTGTTTCTCCGGAGTCACCTAGTGCAG”, the binding signal was 8680 fluorescence intensity (a.u.). The same measure for “TGATACATTACTCAAGGAAACAGTCACACAGTCTATCACGCGGAGTCACCTAGTGCAG”: 3200 fluorescence intensity (a.u.); for “TTAATCACTTCTCAAACTTTTAATGCAATGACTTGTGAACCGGAGTCACCTAGTGCAG”: 3420 fluorescence intensity (a.u.); for “CCAATTTCCGACTTCATGAGATTTATGTCTTTGTGGTCAGCGGAGTCACCTAGTGCAG”: 3210 fluorescence intensity (a.u.). For the sequence “GGCTCAAAAGATTCATCTCGCGATTTCCATACAAACTGTACGGAGTCACCTAGTGCAG”, the binding signal was 46300 fluorescence intensity (a.u.). To “TCAAAGGGTTTCATAAATTTTATGTATATTTTACAAGATTCGGAGTCACCTAGTGCAG” belongs 5540 fluorescence intensity (a.u.). Turning to “AGCCCACGTCCAGCTCACACACGCACCCACAACCGACCCACGGAGTCACCTAGTGCAG”, the binding signal was 6070 fluorescence intensity (a.u.). Take “AGCAAACATAATTAACATATATATAATAAAGCTCAAAGAGCGGAGTCACCTAGTGCAG”: the binding signal is 3780 fluorescence intensity (a.u.). The same measure for “CCGCCACCCGCTGCCCGGGGAGCTCCGCCTTCACCTCCGCCGGAGTCACCTAGTGCAG”: 7820 fluorescence intensity (a.u.); for “TGCACCTAGGTGTACATGTCATTGTGTGTTTGTGGTTGGTCGGAGTCACCTAGTGCAG”: 4630 fluorescence intensity (a.u.); for “AGAATTTGTTCGTCACCCATATATCGGCGTCATGACCTCGCGGAGTCACCTAGTGCAG”: 3510 fluorescence intensity (a.u.). To “CCAGGATAAAATAAAGGTTGTATGTTACAAATGTTTGATCCGGAGTCACCTAGTGCAG” belongs 42200 fluorescence intensity (a.u.); to “GTTCAGAATGTGGTGGCGACGTAAGGTGATTTGGAAGGCGCGGAGTCACCTAGTGCAG”, 43500 fluorescence intensity (a.u.).

As to “AAGTCCGATTCGTGAGTCACAGATGTTGACTCGCCGAAAACGGAGTCACCTAGTGCAG”, the binding signal is 5350 fluorescence intensity (a.u.). The same measure for “TGCGGATCTAATTGCCACGTAAGCGCCACGACAATGACACCGGAGTCACCTAGTGCAG”: 16800 fluorescence intensity (a.u.); for “TTCACACCCAGATAAATACAGCCTACTAGACCAATAGCCACGGAGTCACCTAGTGCAG”: 40000 fluorescence intensity (a.u.); for “AGGAGGGGTGGAGCTGGAGCTGGAGCTGTGCCAAACAGGCCGGAGTCACCTAGTGCAG”: 3190 fluorescence intensity (a.u.). For “GGGTTGTGGTTGTTGTACGTTGTTGTTGACGGCGATGGTTCGGAGTCACCTAGTGCAG”, the binding signal was 3460 fluorescence intensity (a.u.). In the case of “GAAGCCATCCACGCGGCACCATCGGACGGCTCTCGCGCCCCGGAGTCACCTAGTGCAG”, the binding signal is 5210 fluorescence intensity (a.u.).

As for “TGGTGATATCAATAGGATTGGAAGAGATTTGTCAGCCTATCGGAGTCACCTAGTGCAG”, the binding signal is 3450 fluorescence intensity (a.u.).

Take “CAGGTGGTGGTGGCCATTAGTTAGTGGCAAATGTGGAAGGCGGAGTCACCTAGTGCAG”: the binding signal is 3220 fluorescence intensity (a.u.). As to “TGAATATAAACACAACTACATTTAGCGACAGAAGAAGAACCGGAGTCACCTAGTGCAG”, the binding signal was 40600 fluorescence intensity (a.u.). On to “AATAGCTCTCTCCTCAGTCTCTCACGGCCTCATCACCACCCGGAGTCACCTAGTGCAG”, for which the binding signal was 3170 fluorescence intensity (a.u.). As to “CGCTGCTGAGTGCTGACTCCTTCGCCCTCCTCCTCACTTTCGGAGTCACCTAGTGCAG”, the binding signal was 7650 fluorescence intensity (a.u.). With “GTGGCCACTTGCATCAGCCGGCCATGAGTGGAGGGGTAAGCGGAGTCACCTAGTGCAG”, the binding signal was 49700 fluorescence intensity (a.u.). As for “CTCCTCACACATTCCCACGCACACATTTCCCCATGCACATCGGAGTCACCTAGTGCAG”, the binding signal was 3180 fluorescence intensity (a.u.). As to “CTATAAACTTAGTTAAACTAAAGCTGCTATTTAACTTTGACGGAGTCACCTAGTGCAG”, the binding signal is 3280 fluorescence intensity (a.u.).

Regarding “CGGGCGACGCCGGTGCTGGCGCCAGCGTGGGGCCGCGACGCGGAGTCACCTAGTGCAG”, the binding signal was 4780 fluorescence intensity (a.u.). To “ATGTCTTAAGCAAGTTTTGACATCCTCATTACAGTGCGGCCGGAGTCACCTAGTGCAG” belongs 3390 fluorescence intensity (a.u.); to “TCTGACTGCCTCCGTCACTCCGTGCCTCGTTGGGAGCAGCCGGAGTCACCTAGTGCAG”, 5300 fluorescence intensity (a.u.).

Turning to “TTAGGCCTCTCACAGTGCTCTTAGCTGGACCGGTGCTACACGGAGTCACCTAGTGCAG”, the binding signal was 3920 fluorescence intensity (a.u.). Regarding “TTTTCGATATATAATTGCCACGTAAGCGTCACGTCAATGCCGGAGTCACCTAGTGCAG”, the binding signal is 34300 fluorescence intensity (a.u.). With “AGAGGTTCAAACTGTATATGTTCTAGACCATTCACAAGCTCGGAGTCACCTAGTGCAG”, the binding signal is 64100 fluorescence intensity (a.u.). As to “GGTGCAGTTCATCATATGTGTTAGACTAATTGAGTAATTGCGGAGTCACCTAGTGCAG”, the binding signal is 36500 fluorescence intensity (a.u.). In the case of “TCAGCTGGCATGCATGGCAACATATATATGGCTGGAAGTACGGAGTCACCTAGTGCAG”, the binding signal was 40000 fluorescence intensity (a.u.). On to “ACCGGCTCACTTATGCGCGCGCGGCGCTGAGGTGGCCGCACGGAGTCACCTAGTGCAG”, for which the binding signal is 5200 fluorescence intensity (a.u.).
